Screening data: PubChem BioAssay, several laboratories
VHR inh abs: VHR1 phosphatase inhibitors, primary screen, biochemical, absorbance, uHTS | recombinant VHR phosphatase, pNPP absorbance | inhibition, % at 13.3 µM | 290,000 compounds, 0.52% hits | AID 1654, 2009; in the data active = inhibition above about 50%
PrPC TRFRET: inhibitors of human cell surface prion protein PrPC, primary screen, cell-based, TR-FRET; Major prion protein (Homo sapiens), P04156; AID 720596, 2013; TR-FRET read-out; inhibition, % at 13.8 µM; 370,000 compounds, 0.43% hits; in the data active = inhibition above about 24%
TcdB inh: TcdB glycohydrolase inhibitors, primary screen, biochemical, single point, plate reader | TcdB glycohydrolase enzymatic assay | Toxin B (Clostridioides difficile), P18177 | AID 652162, 2013 | inhibition, % at 9.99 µM | 350,000 compounds, 0.24% hits; in the data active = inhibition above about 10%
PrPC TRFRET cf: confirmation of inhibitors of cell surface human prion protein, confirmation, cell-based, TR-FRET. shares compounds with PrPC TRFRET. cell surface PrPC level. inhibition, % at 13.8 µM. 1,500 compounds, 65% hits. AID 743200, 2013; in the data active = inhibition above about 25%
LD9 cytotox: cytotoxicity in LD9 cells, cytotoxicity control for cell surface PrPc inhibitor project, cell-based, luminescence, high throughput; shares compounds with PrPC TRFRET; luminescence viability; inhibition, % at 13.8 µM; 1,500 compounds, 29% hits; AID 743201, 2013; in the data active = inhibition above about 9.5%
Hits are given with their value; – = inactive; · = no result given. This is a sample that favours compounds with a hit; in the whole collection about 0.82% have one here.

SMILES | VHR inh abs | PrPC TRFRET | TcdB inh | PrPC TRFRET cf | LD9 cytotox
CCOC(=O)c1c(CN(CC)CC)n(-c2ccccc2)c2ccc(O)cc12 | – | – | – | · | ·
Cc1cnc2cc(Cl)ccc2c1SCC(=O)O | – | – | – | · | ·
CCO[C@H]1OC(C(=O)NCc2nc3ccccc3[nH]2)=C[C@@H](C)[C@@H]1CCCO | – | – | – | · | ·
Cc1c(C(=O)c2ccccc2C(=O)O)sc2ccccc12 | – | 33.3 | – | 54.3 | –
CC(C)Cc1nc(Nc2ccccc2C#N)c2nnn(Cc3ccccc3)c2n1 | – | 28.8 | – | – | –
COc1ccc(CN2Cc3cnnn3-c3ccccc3C2C#N)cc1 (configuration not stated) | · | – | – | · | ·
CCC(=O)Nc1ccc2c(c1)C(=O)N(C)C[C@H](OC)[C@H](C)CN(CC1CCCCC1)[C@H](C)CO2 | · | · | – | · | ·
C[C@H]1CN([C@@H](C)CO)C(=O)Cc2cc(NC(=O)C3CCCCC3)ccc2O[C@@H]1CN(C)C(=O)NC1CCCCC1 | · | · | – | · | ·
COC(=O)C1=C(N)n2c(s/c(=C\c3cccnc3)c2=O)=C(C(=O)OC)C1c1cccnc1 (configuration not stated) | – | · | · | · | ·
c1ccc(CCNc2ccnc3cc4ccccc4cc23)cc1 | – | 80 | – | – | 80
CC(C)(C)c1ccc(S(=O)(=O)Nc2ccc(Cc3ccncc3)cc2)cc1 | – | 28 | · | 44 | –
N#CC1c2ccccc2-n2nncc2CN1Cc1cc(Cl)cc(Cl)c1 (configuration not stated) | · | 68.3 | – | 90.6 | 98.0
CC=Cc1ccc2n(c1=O)C[C@H]1[C@H](CO)[C@@H](C(=O)NC3CCC3)N(Cc3ccncc3)[C@@H]21 (mixture of isomers) | · | · | – | · | ·
CO[C@H]1CN(C)C(=O)c2cc(NC(=O)CC(F)(F)F)ccc2OC[C@@H](C)N(C(=O)c2ccccc2F)C[C@H]1C | · | · | – | · | ·
O=C(C[C@@H]1C=C[C@H](NS(=O)(=O)c2ccccc2)[C@H](CO)O1)N1CCC(Cc2ccccc2)CC1 | · | · | – | · | ·
CC(=O)NC(c1ccc(C(C)C)cc1)c1ccc2cccnc2c1O (configuration not stated) | – | 26 | – | 28 | 22
O=C(O)CSc1ccnc2cc(Cl)ccc12 | – | 47 | – | 90 | –
C[C@@H]1CN([C@@H](C)CO)C(=O)c2cc(NS(=O)(=O)c3ccc(F)cc3)ccc2O[C@@H](C)CCCCO[C@H]1CN(C)C | · | · | – | · | ·
COc1cc(Cl)ccc1OCc1cc(C(=O)N2C[C@@H]3CCC[C@H]2C3)no1 | – | – | – | · | ·
Cc1cnc(NC(=O)c2cc(S(=O)(=O)N(C)C)ccc2N2CCCC2)s1 | · | 72 | – | 79 | –
C[C@@H]1CCCCO[C@H](CN(C)C(=O)Nc2ccc3c(c2)OCO3)[C@H](C)CN([C@H](C)CO)C(=O)c2cc(NS(=O)(=O)c3cn(C)cn3)ccc2O1 | · | · | – | · | ·
CC(=O)Nc1ccc(S(=O)(=O)Nc2ccc(Cc3ccncc3)cc2)cc1 | – | – | – | · | ·
O=C(O)C[C@@H]1C[C@@H]2c3cc(NS(=O)(=O)c4ccc(F)cc4)ccc3O[C@@H]2[C@H](CO)O1 | · | · | – | · | ·
CCO[C@H]1OC(C(=O)Nc2ccccc2)=C[C@@H](c2ccc(C(F)(F)F)cc2)[C@@H]1CCCO | – | 31.1 | – | – | –
COc1ccc(-c2nnc(-c3ccc(Br)o3)o2)cc1OC | – | 60 | · | 76 | –
SMILES | VHR inh abs | PrPC TRFRET | TcdB inh | PrPC TRFRET cf | LD9 cytotox
CO[C@@H]1CN(C)C(=O)c2cc(NC(=O)C3CC3)ccc2OC[C@@H](C)N(CC2CC2)C[C@@H]1C | · | · | – | · | ·
OC[C@H]1[C@@H](c2ccc(-c3cccnc3)cc2)[C@H]2CN(CC3CCOCC3)CCCCN21 | · | · | – | · | ·
Cc1noc(C)c1NC(=O)Nc1ccc2c(c1)C(=O)N([C@H](C)CO)C[C@@H](C)[C@H](CN(C)CC1CCCCC1)O2 | · | · | – | · | ·
O=C(N[C@H]1CC[C@@H](CCn2cc(C3(O)CCCC3)nn2)O[C@@H]1CO)c1ccccc1F | · | · | – | · | ·
Cc1noc(C)c1NC(=O)Nc1cccc2c1O[C@@H](CN(C)C(=O)NC1CCCCC1)[C@@H](C)CN([C@H](C)CO)C2=O | · | · | – | · | ·
O=C(NCC[C@@H]1CC[C@H](NS(=O)(=O)c2cccc(F)c2)[C@H](CO)O1)C1CCOCC1 | · | · | – | · | ·
CC1CCCC(C)N1C(=O)CSc1nnc(COc2ccccc2)n1-c1ccccc1 (configuration not stated) | – | 37.1 | · | 34.3 | –
COc1ccc(S(=O)(=O)N(C)C[C@H]2Oc3ccc(NS(C)(=O)=O)cc3C(=O)N([C@@H](C)CO)C[C@H]2C)cc1 | · | · | – | · | ·
CN1CCN(C(=O)C[C@@H]2C[C@@H]3c4cc(NC(=O)C5CCC5)ccc4O[C@@H]3[C@@H](CO)O2)CC1 | · | · | – | · | ·
COc1cc(/C=C/C(=O)NCCn2c(C)cc3ccccc32)cc(OC)c1OC | – | 48.8 | – | – | 10.2
